Source: the supplement of paper PMC3334620
Over roughly 33,000 sequences, “E-score (-0.5 to 0.5)” has its median near -0.013; the highest 2% begin near 0.3. Shown is part of a subset that was picked to be rich in the highest values.

biological target: T1, Msn1 (UniProt P22148); assay: PBM E-score (8-mer binding enrichment) (E-score (-0.5 to 0.5)); higher = stronger / more preferred TF binding; details: protein concentration: 200 nM; construct: GST-full length
T1 sequence: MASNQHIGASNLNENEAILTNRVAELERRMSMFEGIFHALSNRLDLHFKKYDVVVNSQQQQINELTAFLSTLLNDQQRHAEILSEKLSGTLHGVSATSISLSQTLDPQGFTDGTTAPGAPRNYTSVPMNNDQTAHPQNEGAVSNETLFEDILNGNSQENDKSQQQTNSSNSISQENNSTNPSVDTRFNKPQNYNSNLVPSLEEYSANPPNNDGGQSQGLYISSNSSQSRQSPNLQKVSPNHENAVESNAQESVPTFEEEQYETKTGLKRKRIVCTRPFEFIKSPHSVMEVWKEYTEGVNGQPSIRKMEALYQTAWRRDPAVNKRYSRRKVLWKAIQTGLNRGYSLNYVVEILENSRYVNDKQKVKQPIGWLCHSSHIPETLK
Procedure: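 Universal 'all 10-mer' protein binding microarrays (Agilent AMADID 015681) probed with GST-tagged S. cerevisiae TFs (full-length or DBD) made by in vitro transcription/translation (PURExpress), about 100-200 nM. Bound TF was detected with fluorescent anti-GST. Each ungapped 8-mer (which stands for itself and its reverse complement) is scored by the PBM enrichment score (E-score), a modified Wilcoxon-Mann-Whitney statistic from -0.5 to +0.5, computed with the Universal PBM Analysis Suite. Scale: above 0.35 generally sequence-specific binding.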

Row | Sequence | PBM E-score
1 | ACACGACA | 0.225
2 | GACCATGC | 0.0413
3 | AAGTACAG | 0.0535
4 | GCACCTTA | 0.00327
5 | AGCGGACG | 0.0534
6 | GTGACTGA | 0.0999
7 | CTGATGTC | 0.282
8 | ACCGAGAA | 0.149
9 | ATTTGCAA | 0.103
10 | AGATCCTC | -0.125
11 | AAATGTAC | 0.371
12 | AAGTACAA | 0.306
13 | ATTAAAAG | 0.156
14 | AATTTTGA | 0.161
15 | GTGAGACA | 0.315
16 | ATGGGACG | -0.188
17 | TCCCCAGA | -0.107
18 | ATTTGGAG | -0.0358
19 | AACGAGTC | -0.0621
20 | AAGACACA | 0.169
21 | GATGGAGC | -0.185
22 | GTGACAGA | 0.161
23 | GCATGACA | 0.199
24 | ACGTGTCT | 0.16
25 | CGACATCC | 0.0825

Row | Sequence | PBM E-score
26 | TATATGCA | 0.102
27 | TAAGGACA | 0.481
28 | GCGGGACA | 0.359
29 | ACAGGACA | 0.421
30 | TCCGGACA | 0.453
31 | ATGTCCCC | 0.479
32 | ATCGAAAT | -0.151
33 | ATTTAATA | 0.336
34 | ATGTCAGA | 0.265
35 | GCTTTCGA | -0.175
36 | TAGCAAAA | 0.124
37 | ACGTACAT | 0.307
38 | ACACATGT | 0.238
39 | CGATGACG | -0.158
40 | ACATTAAG | 0.32
41 | TCAGTTCA | -0.039
42 | GGAACAAC | 0.0504
43 | GAACGTCC | 0.206
44 | CATATTAG | 0.193
45 | AGCCTCCG | -0.213
46 | TACCCGCA | -0.0605
47 | GGACCGGA | 0.113
48 | AAGTCGCT | -0.0636
49 | CGTCCTGA | 0.102
50 | ATTTTGTC | 0.468

Row | Sequence | PBM E-score
51 | ACCCACGG | -0.17
52 | AGTCGAGA | 0.0774
53 | CGGAGGAA | -0.131
54 | GATGGCGC | -0.252
55 | ACAGGTGG | -0.0714
56 | ATTGTCAC | 0.297
57 | GGCTAAGA | 0.0666
58 | GTGTCATA | 0.292
59 | AAATGGAT | -0.0165
60 | AGACAATC | 0.359
61 | CATTGTCA | 0.158
62 | TACTCGAA | -0.00961
63 | TCATGACA | 0.388
64 | AGGCGGTG | -0.217
65 | AAGGACTA | -0.00885
66 | TATTGTGA | 0.0467
67 | AGGGACCA | -0.188
68 | AAGCTAAA | 0.12
69 | CACGGACA | 0.455
70 | CTGAAAGC | 0.0584
71 | AGTTGTCG | 0.168
72 | ACAAACGA | 0.331
73 | GTGACGAA | -0.0509
74 | AAAGGACC | -0.105
75 | CGTCCCAA | 0.218

Row | Sequence | PBM E-score
76 | CGTTACTC | -0.115
77 | GGAGGAGA | -0.179
78 | CTATGTAC | 0.189
79 | CGGACACG | 0.338
80 | ATAGGTTG | -0.0907
81 | ATTATGTG | 0.151
82 | ATGTCGCG | 0.387
83 | ATTCCTCG | 0.0159
84 | ATGGAGCG | -0.0801
85 | GCACATAC | -0.162
86 | ACGATCCC | -0.232
87 | CGTATGTC | 0.359
88 | ACTCCTCG | -0.00289
89 | ATGACGAA | 0.0573
90 | AAATTTGA | 0.19
91 | ACCTAACG | -0.203
92 | AAAAGTCT | 0.269
93 | GACAAGCC | 0.318
94 | CACATCCC | -0.14
95 | CGCCAGGC | -0.174
96 | CGAGACAG | -0.00132
97 | TCGGGAAA | 0.176
98 | CGGACACA | 0.371
99 | CCACAACC | -0.0582
100 | CCGGTACA | 0.319

Row | Sequence | PBM E-score
101 | TCGGCCGA | 0.31
102 | CTGTGACC | -0.115
103 | GACAAACC | 0.445
104 | CTGTACAG | 0.0843
105 | CAAGCGCA | 0.185
106 | TCGCAAGA | -0.177
107 | CATTTGGC | 0.0384
108 | AAGGGACC | -0.0619
109 | AGTACTAA | 0.121
110 | AAGTTGAT | 0.016
111 | ATAGACTA | 0.00413
112 | GTACGAAA | 0.249
113 | GGTCGGTA | 0.0288
114 | GACATCAC | 0.118
115 | GTACTAGA | 0.308
116 | AGGTCTAC | -0.0162
117 | CTGGTACC | -0.121
118 | AATTGGAT | 0.157
119 | AGTATGTG | 0.0347
120 | ACTGTCGG | -0.0418
121 | CCATGAAG | 0.0685
122 | GACAATTA | 0.426
123 | TAAGTACA | 0.287
124 | GGCGAAAA | 0.24
125 | AGGGGGCC | -0.412

Row | Sequence | PBM E-score
126 | AGGTAATC | -0.139
127 | ATGTCTAG | 0.373
128 | ACGGGAGG | -0.268
129 | GGGTTAGA | -0.178
130 | AAAACCTG | 0.0428
131 | GACAAATA | 0.483
132 | TTCCGAAA | 0.0799
133 | ACATTTTA | 0.377
134 | CGTCGCAA | 0.0166
135 | CAACGACC | -0.156
136 | ATGTCATC | 0.341
137 | GCATCCAA | -0.225
138 | AACGGACA | 0.344
139 | ACTTGTAT | 0.145
140 | CACAAGAC | -0.118
141 | AAGAGACA | 0.288
142 | ATACTAGA | 0.125
143 | AAGTGTCG | 0.126
144 | CCTCGTTC | -0.202
145 | ACATGGAT | 0.162
146 | CTACCAAA | -0.0795
147 | GAGGGTAA | -0.114
148 | GGGACAGA | 0.262
149 | ACCTGTCT | 0.0544
150 | ATAGACGA | 0.0929

Row | Sequence | PBM E-score
151 | AGTGGTCG | -0.0675
152 | CAGACATC | 0.246
153 | AATTAATA | 0.352
154 | CTACCTCC | -0.0369
155 | TTTACAAA | 0.12
156 | GATCAGAC | -0.195
157 | CTCGGATA | 0.157
158 | ATCAGACC | -0.192
159 | CGACAAAC | 0.36
160 | CTGCAAGC | -0.17
161 | GCTCCCTA | -0.334
162 | GCATATTA | 0.0109
163 | GACCGTGA | -0.0454
164 | ATGACATG | 0.361
165 | ACTTCCAG | -0.219
166 | CAAATTTG | 0.32
167 | GAGGGACA | 0.447
168 | ACGTGCCT | -0.148
169 | ACCTCAGA | -0.147
170 | AATTTAAT | 0.298
171 | ATAGCACA | -0.0389
172 | ACATATGC | -0.0219
173 | GTGTCCTA | 0.468
